According to PubChem BioAssay (NCATS):
Several values for one entry are separate records, joined by “and”; a condition that tells them apart may be missing. Equal entries are not always repeated. Results filed as inconclusive are left out. Activity calls are given as the source filed them. Unless noted, the call rests on the fitted dose curve; in most records, active means well fitted inhibition curve with a large enough effect; inconclusive means small, poorly fitted or top-dose-only effect; inactive means flat fitted curve, though single readings scatter.

Columns and labels:
[1] = Drug repurposing screens with cells derived from glioblastoma tumor samples (AID 1345199); conditions: GBM patient neurospheres viability, ATP luminescence, 48 h; further: nearly all actives have a fitted effect of over 40% in size; further: potency means the concentration at half of the fitted maximal effect; on activity, negative = cell killing: on the % scale 0 is the no-effect control and ±100 the full control effect
In short: (§1)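 Four patient lines of CD133+ GBM neurospheres were screened at several concentrations; hits were retested in those lines plus three slower-growing GBM lines, using 48-hour treatment and ATP-based viability.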

astro = control astrocytes; experiment: as above; conditions: viability, ATP luminescence, 48 h; series mostly up to 45.9 µM
In short: as §1

[2] = molecular target: Nuclear receptor subfamily 1 group I member 2 (Rattus norvegicus) (UniProt Q9R1A7); experiment: qHTS assay for small molecule activators of the rat pregnane X receptor (rPXR) signaling pathway (AID 651751; call rule not given here; further: 0% is about no effect); conditions: rPXR reporter cells, luciferase (One-Glo), 24 h
[3] = qHTS assay for small molecule activators of the human pregnane X receptor (PXR) signaling pathway (AID 720659; call rule not given here; further: 0% is about no effect); conditions: DPX-2 HepG2 CYP3A4-luciferase, 24 h; series mostly up to 92.3 µM
[4] = at 45.9 µM (top of the series), tumour line B
[5] = at 45.9 µM (top of the series), tumour line D
[6] = at 46 µM (top of the series), tumour line A
[7] = at 46.1 µM (top of the series), tumour line C

Nuclear receptor subfamily 1 group I member 2 (Rattus norvegicus), sequence (Q9R1A7 whole entry, looked up): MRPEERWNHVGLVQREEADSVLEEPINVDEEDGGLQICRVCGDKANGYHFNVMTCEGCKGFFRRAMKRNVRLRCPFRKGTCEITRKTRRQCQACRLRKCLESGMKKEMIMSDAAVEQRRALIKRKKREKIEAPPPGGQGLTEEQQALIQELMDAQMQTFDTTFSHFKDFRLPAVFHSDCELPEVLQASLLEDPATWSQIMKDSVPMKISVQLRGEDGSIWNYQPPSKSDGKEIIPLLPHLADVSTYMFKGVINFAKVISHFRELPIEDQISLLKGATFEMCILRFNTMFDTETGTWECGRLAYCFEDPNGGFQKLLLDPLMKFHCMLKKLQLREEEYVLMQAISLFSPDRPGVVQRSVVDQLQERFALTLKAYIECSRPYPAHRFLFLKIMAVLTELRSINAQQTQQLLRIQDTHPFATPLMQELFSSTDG

COC1=C(OC)C(=O)C(C/C=C(\C)CC/C=C(\C)CC/C=C(\C)CC/C=C(\C)CC/C=C(\C)CC/C=C(\C)CC/C=C(\C)CC/C=C(\C)CC/C=C(\C)CCC=C(C)C)=C(C)C1=O
inactive: activity, negative = cell killing [1, 4] 2.27% | activity, negative = cell killing [1, 5] -1.65% | activity, negative = cell killing [1, 6] -4.78% | activity, negative = cell killing [1, 7] 7.72% | Potency (astro)

Nc1ncnc2c1ncn2[C@H]1CC[C@@H](CO)O1
inactive: activity, negative = cell killing [1, 4] -7.29% | activity, negative = cell killing [1, 5] -3.43% | activity, negative = cell killing [1, 6] -28.3% | activity, negative = cell killing [1, 7] -20.8% | Potency (astro) | max response [2] -2.84% and -0.199% | outcome [3]

N[C@H](CC(=O)O)C(=O)O
inactive: activity, negative = cell killing [1, 4] 13.2% | activity, negative = cell killing [1, 5] 11.3% | activity, negative = cell killing [1, 6] 11.8% | activity, negative = cell killing [1, 7] -1.3% | Potency (astro)

Cc1ncc[nH]1
inactive: activity, negative = cell killing [1, 4] -1% | activity, negative = cell killing [1, 5] -14.2% | activity, negative = cell killing [1, 6] -4.28% | activity, negative = cell killing [1, 7] -3.58% | Potency (astro) | max response [2] 1.58% | outcome [3]

CC(C)[C@@H]1CC[C@@H](C)C[C@H]1O
inactive: activity, negative = cell killing [1, 4] -7.27% | activity, negative = cell killing [1, 5] 3.66% | activity, negative = cell killing [1, 6] -18.1% | activity, negative = cell killing [1, 7] -14.4% | Potency (astro) | max response [2] -1.32% | outcome [3]

FC(F)(F)C(F)(F)C(F)(F)C(F)(F)C(F)(F)F
inactive: activity, negative = cell killing [1, 4] 3% | activity, negative = cell killing [1, 5] -24.7% | activity, negative = cell killing [1, 6] -8.67% | activity, negative = cell killing [1, 7] -13.9% | Potency (astro)

O[C@@H]([C@H](O)[C@H](O)CBr)[C@H](O)CBr
inactive: activity, negative = cell killing [1, 4] -6.4% | activity, negative = cell killing [1, 5] -10.8% | activity, negative = cell killing [1, 6] -25.7% | activity, negative = cell killing [1, 7] 4.72% | Potency (astro)

CC(C)c1ncc([N+](=O)[O-])n1C
inactive: activity, negative = cell killing [1, 4] -8.02% | activity, negative = cell killing [1, 5] -13.9% | activity, negative = cell killing [1, 6] -13.9% | activity, negative = cell killing [1, 7] -14.5% | Potency (astro)

Nc1nc(=O)n([C@@H]2CS[C@H](CO)O2)cc1F
inactive: activity, negative = cell killing [1, 4] -1.96% | activity, negative = cell killing [1, 5] -4.58% | activity, negative = cell killing [1, 6] -12.2% | activity, negative = cell killing [1, 7] 2.71% | Potency (astro)

CCOC(C)OCC
inactive: activity, negative = cell killing [1, 4] -4.71% | activity, negative = cell killing [1, 5] -10.7% | activity, negative = cell killing [1, 6] -12.1% | activity, negative = cell killing [1, 7] -14.4% | Potency (astro) | max response [2] 0.058% | outcome [3]

OCc1ccccc1
inactive: activity, negative = cell killing [1, 4] -6.55% | activity, negative = cell killing [1, 5] 18% | activity, negative = cell killing [1, 6] -25.4% | activity, negative = cell killing [1, 7] 15.3% | Potency (astro) | max response [2] 22.6% | outcome [3]

OCC(O)CO
inactive: activity, negative = cell killing [1, 4] -10.1% | activity, negative = cell killing [1, 5] -10.7% | activity, negative = cell killing [1, 6] -18.9% | activity, negative = cell killing [1, 7] 6.43% | Potency (astro) | max response [2] -2.39% and -3.75% | outcome [3]

CC(C)CCCCCCc1ccc(O)cc1
active: Potency ([1]; tumour line A) 22.4 µM
inactive: activity, negative = cell killing [1, 4] -21.6% | activity, negative = cell killing [1, 5] -27.3% | activity, negative = cell killing [1, 7] -24.2% | Potency (astro) | max response [2] -1.23%

NCCCC[C@H](N)C(=O)O
inactive: activity, negative = cell killing [1, 4] -13.6% | activity, negative = cell killing [1, 5] 9.14% | activity, negative = cell killing [1, 6] -18.9% | activity, negative = cell killing [1, 7] 9.67% | Potency (astro)

OC1OC[C@@H](O)[C@H](O)[C@@H]1O (some centres not stated)
inactive: activity, negative = cell killing [1, 4] -0.633% | activity, negative = cell killing [1, 5] 10.5% | activity, negative = cell killing [1, 6] -6.9% | activity, negative = cell killing [1, 7] 14.5% | Potency (astro)

C[C@@H]1O[C@@H]1P(=O)(O)O
inactive: activity, negative = cell killing [1, 4] -9.49% | activity, negative = cell killing [1, 5] -16.5% | activity, negative = cell killing [1, 6] -24.5% | activity, negative = cell killing [1, 7] -7.45% | Potency (astro)

CC(C)CCC[C@@H](C)[C@H]1CC[C@H]2[C@@H]3CC=C4C[C@@H](O)CC[C@]4(C)[C@H]3CC[C@]12C
inactive: activity, negative = cell killing [1, 4] -9.94% | activity, negative = cell killing [1, 5] -4.88% | activity, negative = cell killing [1, 6] -8.25% | activity, negative = cell killing [1, 7] 1.16% | Potency (astro) | max response [2] -2.23% | outcome [3]

NC(N)=O
inactive: activity, negative = cell killing [1, 4] -9.26% | activity, negative = cell killing [1, 5] -11.1% | activity, negative = cell killing [1, 6] -23.3% | activity, negative = cell killing [1, 7] 7.05% | Potency (astro) | max response [2] 3.1% | outcome [3]
